Assay results as given in PubChem BioAssay AID1626 (SRMLSC, 2009).
The campaign covered roughly 220,000 compounds. About 2,000 (0.91%) were called active. Inconclusive results (about 2%) are left out. These entries were drawn from the full list. Results with a measured potency or affinity are listed apart. A number with no mark means an inactive call. Rule as the data show it: inconclusive = inhibition above about 80% without an active follow-up result; inactive = below that; test concentration not stated here.

Test: M. tuberculosis H37Rv growth inhibitors, H37Rv strain (AID 1626);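 also: bacteria incubated seven days before Alamar blue readout; 0% = bacteria only wells and 100% = bacteria with antibiotic wells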
Settings: stronger effect = higher value, concentration not given here

**Q.** Which inhibition does the source give for `O=C(O)c1sccc1SCc1ccc(Cl)c(Cl)c1` here?
**A.** -2.78%

**Q.** Which inhibition does the source give for `O=C(CNS(=O)(=O)c1cccc(Cl)c1)Nc1ccc(-c2nc3ccccc3s2)cc1` here?
**A.** 1.91%

**Q.** With `O=C1[C@@H]2[C@H](C(=O)N1Cc1cccnc1)[C@H]1C=C[C@@H]2C1` as the molecule, how does the inhibition read?
**A.** 4%

**Q.** With `COc1ccc(NC(=O)NCCCN2CCC(Cc3ccccc3)CC2)cc1` as the molecule, how does the inhibition read?
**A.** -4.94%

**Q.** For `C#C[C@]1(O)CCC2C3CCC4=Cc5oncc5CC4(C)C3CCC21C` (stereo partly specified), which inhibition is on record?
**A.** 3.82%

**Q.** For `CCOC(=O)c1sc(N2N=C(C)C(N=Nc3cccc(C)c3)C2=O)nc1C` (stereo unspecified), which inhibition is on record?
**A.** 57.3%

**Q.** Which inhibition does the source give for `NCCOc1cnn(-c2ccccc2Cl)c(=O)c1Cl` here?
**A.** 0.22%

**Q.** For `COc1ccc(NC(=O)N2CCCC(c3nc(-c4ccc(C(C)C)cc4)no3)C2)cc1` (stereo unspecified), which inhibition is on record?
**A.** 10.7%

**Q.** Which inhibition does the source give for `Cn1c(-c2ccc3c(c2)OCO3)cnc1NCc1ccccc1` here?
**A.** -5.95%

**Q.** Which inhibition does the source give for `Cn1c(-c2ccc3c(c2)OCO3)cnc1NCc1ccc(Cl)cc1` here?
**A.** -3.22%

**Q.** Which inhibition does the source give for `CC(C)C[C@H](NC(=O)c1nc[nH]c1C(=O)NCc1ccccc1)C(=O)OCc1ccccc1` here?
**A.** -9.88%

**Q.** With `O=S(=O)(c1ccc(-n2cnnn2)cc1)N1CCC(N2CCCCC2)CC1` as the molecule, how does the inhibition read?
**A.** 0.43%

**Q.** With `CC(C)CNC(=O)NC(=O)COC(=O)c1cccc(NS(=O)(=O)c2ccc(F)c(F)c2)c1` as the molecule, how does the inhibition read?
**A.** 27.8%

**Q.** Which inhibition does the source give for `Cc1cc(C)n2c(=S)[nH]nc2n1` here?
**A.** -1.62%

**Q.** Which inhibition does the source give for `CCCC(=O)NC(C)c1nc2ccccc2n1CC` (stereo unspecified) here?
**A.** 1.48%

**Q.** Which inhibition does the source give for `Cc1ccc(NC(=O)C2CCN(C(=O)NC3CCCCC3)CC2)cc1Cl` here?
**A.** 7.5%

**Q.** Which inhibition does the source give for `O=C(Nc1ccc(Cl)cc1)NC1CCCCC1` here?
**A.** -3.67%

**Q.** For `O=C(Nc1ccc(F)c(F)c1)NC1CCCCC1`, which inhibition is on record?
**A.** -11.3%

**Q.** For `CC(C)c1ccc(NC(=S)NC2CCCCCC2)cc1`, which inhibition is on record?
**A.** -13.8%

**Q.** Which inhibition does the source give for `Cc1noc(C)c1S(=O)(=O)N1CCCCC1` here?
**A.** -4.38%

**Q.** For `CCC(C)(C)C(=O)Nc1ccc(OC)cc1[N+](=O)[O-]`, which inhibition is on record?
**A.** -0.65%

**Q.** With `CCc1nnc(NC(=O)c2cc3c(s2)CCCCC3)s1` as the molecule, how does the inhibition read?
**A.** -9.6%

**Q.** With `Cc1csc(NC(=O)c2cc3c(s2)CCCCC3)n1` as the molecule, how does the inhibition read?
**A.** 16.1%

**Q.** For `Cc1cc(Cl)ccc1NC(=O)C1CCCN1C(=O)c1cccs1` (stereo unspecified), which inhibition is on record?
**A.** 0.31%

**Q.** For `CCN(CC)CCn1c(SCC(=O)NCc2ccccc2)nc2c(sc3ccccc32)c1=O`, which inhibition is on record?
**A.** 3.01%

**Q.** For `COc1ccc(Nc2c3c(nc4ccccc24)CCCC3)cc1OC`, which inhibition is on record?
**A.** 8.23%

**Q.** Which inhibition does the source give for `O=C(CSc1nnc(NC(=O)c2ccccc2C(=O)O)s1)Nc1ccccc1Cl` here?
**A.** -9.06%

**Q.** Which inhibition does the source give for `CCOc1cc(/C=C/c2cc(C(F)(F)F)[nH]c(=O)n2)ccc1O` here?
**A.** 2.01%

**Q.** With `COc1cc(C(=O)N/N=c2/sc3ccccc3n2C)cc(OC)c1OC` as the molecule, how does the inhibition read?
**A.** -5.9%

**Q.** For `COc1ccccc1NC(=O)c1cc2ccccc2nc1C`, which inhibition is on record?
**A.** 2.95%

**Q.** With `O=C(COc1ccc2c(-c3ccccc3)cc(=O)oc2c1)NCc1cccs1` as the molecule, how does the inhibition read?
**A.** 1.19%

**Q.** For `CCCc1cc(=O)oc2cc(OCC(=O)NCc3cccs3)ccc12`, which inhibition is on record?
**A.** 7.98%

**Q.** For `COc1ccc(Cn2ccnc2CO)cc1[N+](=O)[O-]`, which inhibition is on record?
**A.** -1.53%

**Q.** For `COc1ccc(-c2cc(C(=O)Nc3nc4c(C)cccc4s3)c3ccccc3n2)cc1OC`, which inhibition is on record?
**A.** 12.1%

**Q.** With `COc1cccc(-c2cc(C(=O)Nn3cnnc3)c3ccccc3n2)c1` as the molecule, how does the inhibition read?
**A.** 2.95%

**Q.** With `O=C(O)c1cc(-c2ccccc2)nc2ccccc12` as the molecule, how does the inhibition read?
**A.** -5.49%

**Q.** For `O=C(NC(=S)Nc1ccccc1)c1cc(-c2ccccc2)nc2ccccc12`, which inhibition is on record?
**A.** -4.77%

**Q.** For `O=C(Nc1nc2ccccc2s1)c1cc(-c2ccco2)nc2ccccc12`, which inhibition is on record?
**A.** 13.9%

**Q.** For `COc1ccc(-c2cc(C(=O)Nc3ccc(O)cc3)c3ccccc3n2)cc1OC`, which inhibition is on record?
**A.** 14.5%

**Q.** For `O=C(C[n+]1ccccc1)Nc1c(Cl)cc(Cl)cc1Cl`, which inhibition is on record?
**A.** -1.93%

**Q.** With `Cn1cnnc1SCC(=O)Nc1nc(-c2ccccc2)cs1` as the molecule, how does the inhibition read?
**A.** -4.7%

**Q.** With `COc1ccc(NC(=O)CSc2nc3c([nH]c4ccccc43)c(=O)n2C)cc1` as the molecule, how does the inhibition read?
**A.** 7.61%

**Q.** Which inhibition does the source give for `Cc1ccc(OCC(=O)c2cc(C)n(CC(F)(F)F)c2C)c([N+](=O)[O-])n1` here?
**A.** -2.91%

**Q.** Which inhibition does the source give for `N/C(CS(=O)(=O)c1ccccn1)=N\OC(=O)c1ccc(Cl)cc1` here?
**A.** -1.94%

**Q.** For `Cn1ncc(N)c1C(=O)Nc1cccc(C(F)(F)F)c1`, which inhibition is on record?
**A.** 4.36%

**Q.** For `O=C(c1cccc(Cl)c1)N1CCC(=O)N(C(COCc2ccccc2)Cc2ccccc2)CC1` (stereo unspecified), which inhibition is on record?
**A.** -0.16%

**Q.** For `CCOC(=O)c1sc2nc3c(SCC(=O)O)cc(C(=O)c4cc(F)ccc4O)cn3c(=O)c2c1C`, which inhibition is on record?
**A.** -5.14%

**Q.** For `CC(=O)Nc1cccc(Oc2nc(-c3ccccn3)nc3ccccc23)c1`, which inhibition is on record?
**A.** 3.26%

**Q.** Which inhibition does the source give for `CSc1nc(Oc2ccc(F)cc2)c2ccccc2n1` here?
**A.** 8.64%

**Q.** For `Cc1ccc(Oc2nc(C(F)(F)F)nc3ccccc23)cc1`, which inhibition is on record?
**A.** 9.79%

**Q.** With `CC(=O)Nc1ccc(Oc2nc(-c3ccccn3)nc3ccccc23)cc1` as the molecule, how does the inhibition read?
**A.** -12.6%

**Q.** Which inhibition does the source give for `Cc1cc(Oc2ccc(Cl)cc2)nc(-c2ccccc2O)n1` here?
**A.** 20.4%

**Q.** For `FC(F)(F)c1cc(Oc2ccc(Cl)cc2)nc(-c2ccccn2)n1`, which inhibition is on record?
**A.** 11.7%

**Q.** Which inhibition does the source give for `C/C(=N\Nc1nc(-c2ccccn2)nc2ccccc12)c1ccc(F)cc1` here?
**A.** 67.4%

**Q.** Which inhibition does the source give for `COc1ccc(Oc2nc(-c3ccncc3)nc3ccccc23)cc1` here?
**A.** 3.37%

**Q.** Which inhibition does the source give for `COc1cc(C(=O)c2nccc3cc(OC)c(OC)cc23)c([N+](=O)[O-])cc1OC` here?
**A.** 1.27%

**Q.** Which inhibition does the source give for `COc1ccc(Nc2nnc(SCC(=O)/C=C3/N(C)c4ccccc4C3(C)C)s2)cc1` here?
**A.** 10.8%

**Q.** With `CCSc1nnc(-c2ccc(C)cc2)c2ccccc12` as the molecule, how does the inhibition read?
**A.** 18.7%

**Q.** For `Cc1onc(-c2ccccc2)c1C(=O)N/N=C/c1cc(Br)c(Br)o1`, which inhibition is on record?
**A.** -1.13%

**Q.** With `COc1ccc2nc(SCC(=O)NCCc3ccccc3)[nH]c2c1` as the molecule, how does the inhibition read?
**A.** 0.98%

**Q.** For `O=c1[nH]c(SCc2nc3ccccc3n2Cc2ccccc2)nc2ccccc12`, which inhibition is on record?
**A.** 5.31%
